Consider 35 compounds from ChEMBL document CHEMBL3433997, “St. Jude Leishmania screening dataset” (2016).

Structures are written as SMILES.

Format in all cases: functional
The target in assay [1] is Solute carrier family 2, facilitated glucose transporter member 1 (Homo sapiens) (UniProt P11166). Put plainly: ST_JUDE_LEISH: Cytotoxicity at 2uM final concentration against transgenic Leishmania Mexicana promastigotes LmGLUT1 that are glucose transport deficient and complemented with the human glucose transporter GLUT1. Activity is measured by DNA content using SYBR green in vitro.
Sequence of Solute carrier family 2, facilitated glucose transporter member 1 (Homo sapiens) (P11166 whole entry): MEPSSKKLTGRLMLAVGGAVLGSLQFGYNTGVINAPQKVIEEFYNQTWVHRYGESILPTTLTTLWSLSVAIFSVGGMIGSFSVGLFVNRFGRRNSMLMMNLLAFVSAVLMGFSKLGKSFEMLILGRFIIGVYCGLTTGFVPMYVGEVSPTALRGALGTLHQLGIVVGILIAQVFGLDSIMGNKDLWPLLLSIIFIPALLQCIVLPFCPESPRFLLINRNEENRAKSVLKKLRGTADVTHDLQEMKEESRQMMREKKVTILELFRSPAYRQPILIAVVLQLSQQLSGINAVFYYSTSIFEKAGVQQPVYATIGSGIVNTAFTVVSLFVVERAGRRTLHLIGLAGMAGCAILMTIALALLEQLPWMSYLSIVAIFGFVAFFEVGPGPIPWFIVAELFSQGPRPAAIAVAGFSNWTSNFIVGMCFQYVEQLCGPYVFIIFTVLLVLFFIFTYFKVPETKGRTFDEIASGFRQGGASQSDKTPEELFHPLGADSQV

Assay [2] has as its target Hexose transporter 1 (Plasmodium falciparum) (UniProt O97467). Put plainly: ST_JUDE_LEISH: Cytotoxicity at 2uM final concentration against transgenic Leishmania Mexicana promastigotes LmPfHT that are glucose transport deficient and complemented with the Plasmodium falciparum hexose transporter. Activity is measured by DNA content using SYBR green in vitro.
For assay [3], the target named is Glucose transporter (Leishmania mexicana) (UniProt O61059). The assay can be described thus: ST_JUDE_LEISH: Cytotoxicity at 2uM final concentration against transgenic Leishmania Mexicana promastigotes LmGT2 that are glucose transport deficient and complemented with the L. Mexicana glucose transporter 2. Activity is measured by DNA content using SYBR green in vitro.

For `c1ccc(Oc2ccc(Nc3ccnc4cc(-c5csc(CNCCN6CCOCC6)n5)ccc34)cc2)cc1`, the inhibition in assay [1] was -1.32%; in assay [2], 1.23%; in assay [3], -0.68%.
For `CCOC(=O)N/N=C/[C@H](CCc1ccccc1)NC(=O)[C@H](CC(C)C)NC(=O)c1cc2cccc(OC)c2o1` the same measures were 4.25%, 5.56% and 5.67%.
Taken in the same sequence, the figures for `Clc1ccc2nc(-c3cccnc3)[nH]c2c1` were 6.05%, 8.47% and 6.56%.
As for `COc1cc2nc(N3CCC(CNC(=O)c4ccc(-c5ccccc5)cc4)CC3)nc(N)c2cc1OC`, the inhibition was 1.43% in assay [1], 1.28% in assay [2] and 0.24% in assay [3].
Turning to `O=C(CSc1nccn1Cc1ccco1)Nc1cc(C(F)(F)F)ccc1Cl`, the inhibition turned out to be 13.1% in assay [1], 10.5% in assay [2] and 9.28% in assay [3].
For `Clc1cccc(Cl)c1CCNCC1CCN(CC2CCCCC2)CC1` the same measures were 5.48%, 5.47% and 6.54%.
Consider `CC(C)(C)C1CC(=O)CC2C(=O)N(C3CCCCC3)C(=O)C21` (stereo not given), for which the inhibition is 4.51% in assay [1], 2.76% in assay [2] and 3.68% in assay [3].
As to `Cc1cccc2nc(-c3ccc(-c4cccc(CNCCN5CCNCC5)c4)cc3)[nH]c12`, the inhibition stood at 9.94% in assay [1], 8.32% in assay [2] and 9.01% in assay [3].
`O=C(NCCN1CCCC1)c1cccc(-c2ccc(-c3nc4ccccc4[nH]3)s2)c1`: the inhibition was determined as 3.42% in assay [1], 1.36% in assay [2] and 4.63% in assay [3].
For `COc1ccc(CNC2CCN(C)CC2)cc1-c1ccc(S(=O)(=O)NCc2cccnc2)s1` the same measures were -1.99%, 0.85% and 5.84%.
As to `CCCCCN1CCC(NC(=O)c2ccc(C(=O)Nc3ccc(C(C)C)cc3)cc2)C1` (stereo not given), the inhibition in assay [1] was 1.74%; in assay [2] it was 1.41%; in assay [3], 1.46%.
On to `Cn1ncc2ccc(Nc3nccc(-c4ccc5c(c4)c(N)nn5C)n3)cc21`, for which the inhibition in assay [1] was found to be 93.3%; in assay [2], 97.5%; in assay [3], 93.8%.
In the case of `O=c1nc2[nH]c3ccccc3n2c(=O)[nH]1`, the inhibition in assay [1] was 3.69%; in assay [2] it was 2.18%; in assay [3], 3.41%.
With `NC(=O)c1cc(-c2ccccc2)cc2c(C3CCC(NCc4ccccc4)C3)c[nH]c12` (stereo not given), the results for the inhibition in assay [1], in assay [2] and in assay [3] were 0.91%, 1.64% and 0.8%, respectively.
`O=C(/C=C/c1c[nH]c2ccccc12)NCCCCCN1CCC(c2c[nH]c3ccccc23)CC1`: the inhibition is 3% in assay [1], 1.49% in assay [2] and 1% in assay [3].
Taken in the same sequence, the figures for `O=C1OC2(CN1CC1CCN(Cc3ccc(-n4ccnc4)cc3)C1)c1ccccc1-c1ccccc12` (stereo not given) were 4.6%, 5.24% and 2.86%.
On to `Cc1cccc2nc(-c3ccc(-c4cccc(CNCCCNS(C)(=O)=O)c4)s3)[nH]c12`, for which the inhibition was 0.75% in assay [1], 2.35% in assay [2] and -2.06% in assay [3].
For `CN1CCN(c2nc(NCCNc3ccc([N+](=O)[O-])cc3)c3ccccc3n2)CC1` the same measures were 0.92%, 0.91% and 0.54%.
`CC[C@H](C)[C@H](NC(=O)[C@H](CC1CCCCC1)[C@H](CC)N(O)C=O)C(=O)Nc1ccccn1`: the inhibition came out at 8.41% in assay [1], 8.39% in assay [2] and 8.25% in assay [3].
`O=C(Nc1ccccc1)N(Cc1ccccc1-c1cccc(CNCCc2ccccc2)c1)C1CCN(Cc2ccccc2)CC1`: the values for the inhibition in assay [1], in assay [2] and in assay [3] were -1.02%, 0.26% and -0.84%, respectively.
Taken in the same sequence, the figures for `O=C(Nc1cccc(-c2ccc(NCCCN3CCCC3)nc2)c1)c1ccccc1` were 5.13%, 6.59% and 0.77%.
On to `C#CCN(Cc1cc2c(=O)[nH]c(N)nc2cc1C)c1ccc(C(=O)N[C@@H](CCC(=O)O)C(=O)O)cc1`, for which the inhibition in assay [1] came out at 6.81%; in assay [2], 0.4%; in assay [3], 8.07%.
As for `COc1cc(NC(=O)c2cc([N+](=O)[O-])ccc2NC(=O)CNC2CCCC(C)C2C)cc(OC)c1` (stereo not given), the inhibition was 12% in assay [1], 4.27% in assay [2] and 3.41% in assay [3].
For `O=C(/C=C/c1ccc(Cl)c(Cl)c1)NCCCCCN1CCN(C(=O)Nc2cccc(F)c2)CC1`, the inhibition in assay [1] was 3.99%; in assay [2], 2.95%; in assay [3] it was 2.33%.
Regarding `CCCCn1c(SC(C)C)nc2c(c1=O)C1(CCCCC1)Cc1ccccc1-2`, the inhibition in assay [1] came to 4.14%; in assay [2], 4.8%; in assay [3] it was 3.66%.
Turning to `O=C(/C=C/c1ccc([N+](=O)[O-])cc1)N1CCC(NS(=O)(=O)c2ccc(F)cc2)CC1`, the inhibition in assay [1] is 6%; in assay [2], 3.96%; in assay [3], 7.08%.
For the compound `Fc1ccc(Nc2ccnc3cc(-c4cccc(CNCCN5CCOCC5)c4)ccc23)c(Cl)c1`, the inhibition in assay [1] worked out at 2.04%; in assay [2] it was 2.83%; in assay [3], 2.84%.
As for `S=C(NCCCCCN1CCC(c2c[nH]c3ccccc23)CC1)Nc1cccc(I)c1`, the inhibition in assay [1] was 0.7%; in assay [2], 1.62%; in assay [3], -1.76%.
As for `O=C(Nc1ccc(-c2ccccc2)cc1)Nc1cccc(Cn2cnc(N3CCCNCC3)cc2=O)c1`, the inhibition worked out at 5.12% in assay [1], 4.17% in assay [2] and 4.86% in assay [3].
For `CCN(CC)S(=O)(=O)n1ncc2c3c(N)nc(N)nc3ccc21` the same measures were -2.64%, 0.17% and -2.31%.
`CS(=O)(=O)Nc1ccc2[nH]cc(C3CCN(CC4CCC(NC(=O)/C=C/c5ccc(Cl)c(Cl)c5)CC4)CC3)c2n1` (stereo not given): the inhibition stood at 3.3% in assay [1], 1.84% in assay [2] and 0.21% in assay [3].
With `CN(C)C=Nc1ccc(OCCCCCCOc2ccc(N=CN(C)C)cc2)cc1`, the inhibition in assay [1] came to 3.14%; in assay [2] it was 3.26%; in assay [3], 2.37%.
For the compound `COc1cccc(C(=O)Nc2sc3c(c2C(N)=O)CCCC3)c1OC`, the inhibition in assay [1] came out at 0.25%; in assay [2], 8.04%; in assay [3], 12.7%.
Taken in the same sequence, the figures for `Fc1cc(CN2CCCC2)ccc1OCCCN1CCN(c2cccc(Cl)c2Cl)CC1` were 4.56%, 5.47% and 4.5%.
For `Cc1ccc(C)c(Sc2ccc(NC(=O)CN3CCN(C(=O)c4ccco4)CC3)cc2)c1` the same measures were 0.6%, 0.52% and 0.17%.

One may read the inhibition as the drop in the measured response relative to a control, in per cent.
